# Results published in PubChem BioAssay.
# Several values for one entry are separate records, joined by “and”; a condition that tells them apart may be missing. Identical values can stand only once. Activity calls are given as the source filed them. Cut-off read from the data, not from the text of the source, unless noted: active = parasite load remaining mostly below about 12% (no sharp cut-off); inactive = mostly above about 10%.
# Key:
# [1] = P. berghei load reduction in hepatocytes – cell-based, HepG2, luciferase luminescence, HepG2 viability, primary screen (AID 624349);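 note: 100% = mean of DMSO negative control wells on the same plate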; conditions: P. berghei liver stage in HepG2, luciferase luminescence, concentration not given here; parasite load remaining: stronger effect = lower value; viability: measured here: HepG2 viability without parasites
# [2] = tested on: Hepatitis C virus NS3 helicase; experiment: blockers of NS3h binding to ssDNA – biochemical, fluorescence polarization, LOPAC1280 library, primary screen (AID 687035; in the data active = inhibition above about 37%); conditions: Purified HCV NS3 helicase, Cy5-dT15 ssDNA binding fluorescence polarization; stronger effect = higher value; concentration not given here
# [3] = compounds altering Cy5-DNA-NS3h complex signal – biochemical, LOPAC1280, artefact control for HCV NS3 helicase inhibitor project (AID 687037; call rule not given here); conditions: Cy5-DNA-NS3h complex fluorescence interference counterscreen
# [4] = Wnt pathway potentiators raising nuclear beta-catenin – imaging, WNT3A-conditioned medium, mouse C2C12, NPC library, primary screen (AID 1117326; in the data active = nuclear beta-catenin stimulation mostly above about 4.2%, no sharp cut-off; inactive = mostly below about 10%); conditions: stronger effect = higher value
# [5] = stimulators of insulin release from INS-1E, primary screen, cell-based, 5 mM glucose, NPC library (AID 1117329;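 active = compound raises insulin release from rat beta cells at 5 mM glucose, no numeric limit stated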); conditions: rat INS-1E insulin secretion, at 10 µM, stronger effect = higher value
# [6] = growth inhibition of GSK3B-pretreated HCT116 cells – cell-based, CellTiter-Glo, 0.2 to 20 µM (AID 1117336;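 active = compounds lowering colon cancer cell viability after pretreatment blocking the GSK3B kinase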); conditions: HCT116 viability after GSK3B inhibitor, at 20 µM, stronger effect = higher value
# [7] = inhibition of endothelial tube formation, primary screen, imaging, VEGF stimulated, CD31 staining, tube area, NPC library (AID 1117340;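 active = compound that reduces growth-factor-driven endothelial tube area in a mixed cell culture, no cutoff stated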); conditions: VEGF-stimulated ADSC/ECFC co-culture, at 10 µM, stronger effect = higher value
# [8] = GLP1 release stimulators, primary, NCI-H716, NPC library (AID 1117341;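 active = compound raises GLP1 secretion from the human gut endocrine cells, with no numeric limit stated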); conditions: NCI-H716 cells, at 10 µM, stronger effect = higher value
# [9] = HCT116 colon cancer cell growth inhibition, primary screen, CellTiter-Glo luminescence, NPC library (AID 1117342;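 active = compounds that lower survival of HCT116 colon cancer cells in the luminescence readout, no numeric limit stated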); conditions: at 20 µM (top of the series)
# [10] = reduced SW480 viability measured with CellTiter-Glo, NPC library, primary (AID 1117343;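 active = compounds that lower viability of the colon cancer cells in the luminescence readout, with no numeric limit stated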); conditions: CellTiter-Glo luminescence; at 20 µM (top of the series)
# [11] = NPC library primary testing for decreased DLD-1 cell viability via CellTiter-Glo (AID 1117346;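 active = compounds that lower survival of DLD-1 colon cancer cells in the luminescence readout, no cutoff given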); conditions: DLD-1 viability, CellTiter-Glo luminescence; at 20 µM (top of the series)
# [12] = target: 6-phosphogluconate dehydrogenase, decarboxylating (Homo sapiens) (UniProt P52209); experiment: inhibition of human phosphogluconate dehydrogenase – biochemical, recombinant enzyme, NADPH absorbance, primary screen (AID 1159550;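 active = at least 20% inhibition of 6-phosphogluconate dehydrogenase activity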); conditions: recombinant 6PGD, NADPH absorbance 341 nm; at 10 µM; stronger effect = higher value
# Chain of 6-phosphogluconate dehydrogenase, decarboxylating (Homo sapiens) (P52209 whole entry, looked up): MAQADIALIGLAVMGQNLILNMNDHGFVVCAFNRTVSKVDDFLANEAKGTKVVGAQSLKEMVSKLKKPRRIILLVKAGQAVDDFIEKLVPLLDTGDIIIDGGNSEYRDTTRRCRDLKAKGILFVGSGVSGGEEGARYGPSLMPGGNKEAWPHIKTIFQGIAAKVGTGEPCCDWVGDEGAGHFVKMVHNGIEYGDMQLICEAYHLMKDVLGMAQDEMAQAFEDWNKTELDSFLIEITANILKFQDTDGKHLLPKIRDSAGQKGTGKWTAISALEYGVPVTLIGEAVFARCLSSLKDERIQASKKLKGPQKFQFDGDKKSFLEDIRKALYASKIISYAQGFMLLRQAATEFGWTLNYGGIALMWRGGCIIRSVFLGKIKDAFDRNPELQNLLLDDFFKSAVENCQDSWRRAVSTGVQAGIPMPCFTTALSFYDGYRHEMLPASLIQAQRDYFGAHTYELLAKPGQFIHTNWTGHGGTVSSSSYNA
# [13] = signal quenchers or enhancers, Cy5 substrate/SSB – biochemical, NIH Clinical Collection, E. coli SSB, artefact control for HCV NS3 helicase inhibitor project (AID 743268; call rule not given here); conditions: Cy5-oligo bound E. coli SSB, fluorescence interference
# [14] = tested on: Hepatitis C virus NS3 helicase; experiment: blockers of NS3h binding to DNA – biochemical, fluorescence polarization, NIH Clinical Collection, primary screen (AID 743270; call rule not given here); conditions: NS3 helicase binding to Cy5-dT15 DNA, stronger effect = higher value, concentration not given here
# [15] = target: Single-stranded DNA-binding protein (Escherichia coli (strain K12)) (UniProt P0AGE0); experiment: SSB-ssDNA binding inhibitors – biochemical, fluorescence polarization, NIH Clinical Collection, counter-screen for HCV NS3 helicase inhibitor project (AID 743271; in the data active = inhibition above about 28%); conditions: E. coli SSB-DNA binding, stronger effect = higher value, concentration not given here
# [16] = compounds distorting NS3 helicase fluorescence signal – biochemical, NIH Clinical Collection, artefact control for HCV NS3 helicase inhibitor project (AID 743272; call rule not given here;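 note: HCV NS3 helicase with a Cy5 labelled single stranded DNA probe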); conditions: fluorescence interference counterscreen, HCV NS3 helicase assay; stronger effect = lower value
Structure (SMILES),parasite load remaining [1],viability [1],inhibition [2],fluorescence ratio (interference) [3],nuclear beta-catenin stimulation ([4]; at 10 µM),"nuclear beta-catenin stimulation ([4]; stimulation, at 2 µM) [%]",insulin secretion stimulation [5],viability decrease [6],tube area decrease [7],GLP1 secretion stimulation [8],inhibition of viability [9],viability decrease (inhibition) [10],viability decrease (inhibition) [11],inhibition [12],fluorescence ratio [13],inhibition [14],inhibition [15],fluorescence ratio [16]
CNC[C@H](O)c1cccc(O)c1,64.7% (inactive) and 44.2% (inactive),77.3% and 99.6%,-1% (inactive),1 (inactive),1.9% (inactive),1.7,0% (inactive),-4.6% (inactive),-2.9% (inactive),1.4% (inactive),3.8% (inactive),12.3% (inactive),-9.9% (inactive),10.8% (inactive),–,–,–,–
CC(C)COCC(CN(Cc1ccccc1)c1ccccc1)N1CCCC1 (stereo not given),–,–,0% (inactive),1 (inactive),0.1% (inactive),-1.8,4.8% (inactive),98% (active),32.8% (inactive),4.3% (inactive),105% (active),117% (active),97% (active),1.94% (inactive),–,–,–,–
CSc1ccc2c(c1)C(N1CCN(C)CC1)Cc1ccccc1S2 (stereo not given),74.1% (inactive) and 71.4% (inactive) and 63.7% (inactive),72.2% and 69.9% and 104%,-5% (inactive),0.9 (inactive),61.9% (active),1.4,30.7% (active),111% (active),61.8% (active),19.2% (inactive),113% (active),132% (active),102% (active),-11.1% (inactive),–,–,–,–
N[C@@H](Cc1ccc(O)c(O)c1)C(=O)O,–,–,1% (inactive),1 (inactive),1% (inactive),-0.9,2.9% (inactive),68.9% (active),-13.9% (inactive),1.9% (inactive),49.9% (inactive),66.7% (active),47.5% (inactive),2.07% (inactive),–,–,–,–
CC1(C)NC(=O)N(c2ccc([N+](=O)[O-])c(C(F)(F)F)c2)C1=O,54.2% (inactive) and 50.4% (inactive) and 7.05% (inactive),92.2% and 99% and 125%,-2% (inactive),1 (inactive),-0.3% (inactive),2.1,0.7% (inactive),-16.7% (inactive),6.9% (inactive),-1.4% (inactive),8.8% (inactive),18.3% (inactive),-16.7% (inactive),9.97% (inactive),–,–,–,–
Cc1nc2sccn2c(=O)c1CCN1CCC(=C(c2ccc(F)cc2)c2ccc(F)cc2)CC1,16.8% (inactive),91.8%,0% (inactive),0.9 (inactive),13.4% (inactive),4.3,2% (inactive),86.2% (active),28.7% (inactive),10.9% (inactive),90.6% (active),133% (active),105% (active),13.5% (inactive),–,–,–,–
C[n+]1ccccc1/C=N/O,55.9% (inactive) and 86% (inactive) and 126% (inactive),133% and 101% and 76.5%,–,–,-0.7% (inactive),-0.6,2.2% (inactive),15.7% (inactive),-4.4% (inactive),-3.1% (inactive),1.77% (inactive),-3.4% (inactive),0.4% (inactive),-6.73% (inactive),1 (inactive),-3.18% (inactive),-0.48% (inactive),0.96 (inactive)
CCN(CC)C(C)CN1c2ccccc2Sc2ccccc21 (stereo not given),77.1% (inactive) and 61.6% (inactive) and 39% (inactive),89.3% and 65.2% and 91.5%,-1% (inactive),1 (inactive),3.4% (inactive),0.5,7.3% (active),-28.5% (inactive),25% (inactive),4.8% (inactive),69.2% (active),109% (active),76.9% (active),-5.57% (inactive),–,–,–,–
CCCN(CCC)C(=O)C(CCC(=O)O)NC(=O)c1ccccc1 (stereo not given),–,–,-4% (inactive),0.9 (inactive),-0.6% (inactive),0.3,1.3% (inactive),-11.7% (inactive),-25.9% (inactive),0.4% (inactive),-4.15% (inactive),-0.1% (inactive),-14.6% (inactive),1.53% (inactive),–,–,–,–
CN(C)C(=O)Oc1cccc([N+](C)(C)C)c1,–,–,-5% (inactive),1 (inactive),1% (inactive),5.2,-0.9% (inactive),10% (inactive),-12.9% (active),1.3% (inactive),2.9% (inactive),-16.1% (inactive),-5.8% (inactive),-2.26% (inactive),–,–,–,–
Oc1c(Cl)cc(Cl)c(Cl)c1Cc1c(O)c(Cl)cc(Cl)c1Cl,-3.37% (inactive) and -0.17% (inactive) and -0.05% (inactive),54.9% and 42.6% and 53.4%,–,–,15% (inactive),8.3,-3.4% (inactive),117% (active),108% (active),17.4% (inactive),124% (active),149% (active),101% (active),-10.3% (inactive),1.01 (inactive),15.9% (inactive),20.1% (inactive),0.92 (inactive)
